SMILES strings stand for the structures. Unmarked numbers belong to inactive results. The source made the active and inactive calls. Unless noted, no stated cut-off is given here; in the data, active means inhibition above about 25%; inactive means the rest.

Experiment [1] concerns the target Nuclear receptor coactivator 1 (Homo sapiens) (UniProt Q15788). The experiment can be described thus: NCOA1 GAL4-fusion reporter inhibition – cell-based, luminescence, quadruplicate, confirmation (AID 588820;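 active means mean inhibition above 46.68%, the untreated control wells mean plus 3 SD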;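 further: 0% = DMSO wells and 100% = gossypol 36 µM treated wells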). The conditions noted are these: HEK293 GAL4-SRC1 luciferase reporter, at 3.6 µM, stronger effect = higher value.
Experiment [2] in a line: repression of VP16-driven luciferase reporter – cell-based, luminescence, high throughput, counter-screen for SRC1 inhibitor project (AID 588824). Conditions: cell-based VP16 transactivation luciferase luminescence; at 3.6 µM; stronger effect = higher value.

Sequence of Nuclear receptor coactivator 1 (Homo sapiens) (Q15788 whole entry, looked up, the tested form may be a part): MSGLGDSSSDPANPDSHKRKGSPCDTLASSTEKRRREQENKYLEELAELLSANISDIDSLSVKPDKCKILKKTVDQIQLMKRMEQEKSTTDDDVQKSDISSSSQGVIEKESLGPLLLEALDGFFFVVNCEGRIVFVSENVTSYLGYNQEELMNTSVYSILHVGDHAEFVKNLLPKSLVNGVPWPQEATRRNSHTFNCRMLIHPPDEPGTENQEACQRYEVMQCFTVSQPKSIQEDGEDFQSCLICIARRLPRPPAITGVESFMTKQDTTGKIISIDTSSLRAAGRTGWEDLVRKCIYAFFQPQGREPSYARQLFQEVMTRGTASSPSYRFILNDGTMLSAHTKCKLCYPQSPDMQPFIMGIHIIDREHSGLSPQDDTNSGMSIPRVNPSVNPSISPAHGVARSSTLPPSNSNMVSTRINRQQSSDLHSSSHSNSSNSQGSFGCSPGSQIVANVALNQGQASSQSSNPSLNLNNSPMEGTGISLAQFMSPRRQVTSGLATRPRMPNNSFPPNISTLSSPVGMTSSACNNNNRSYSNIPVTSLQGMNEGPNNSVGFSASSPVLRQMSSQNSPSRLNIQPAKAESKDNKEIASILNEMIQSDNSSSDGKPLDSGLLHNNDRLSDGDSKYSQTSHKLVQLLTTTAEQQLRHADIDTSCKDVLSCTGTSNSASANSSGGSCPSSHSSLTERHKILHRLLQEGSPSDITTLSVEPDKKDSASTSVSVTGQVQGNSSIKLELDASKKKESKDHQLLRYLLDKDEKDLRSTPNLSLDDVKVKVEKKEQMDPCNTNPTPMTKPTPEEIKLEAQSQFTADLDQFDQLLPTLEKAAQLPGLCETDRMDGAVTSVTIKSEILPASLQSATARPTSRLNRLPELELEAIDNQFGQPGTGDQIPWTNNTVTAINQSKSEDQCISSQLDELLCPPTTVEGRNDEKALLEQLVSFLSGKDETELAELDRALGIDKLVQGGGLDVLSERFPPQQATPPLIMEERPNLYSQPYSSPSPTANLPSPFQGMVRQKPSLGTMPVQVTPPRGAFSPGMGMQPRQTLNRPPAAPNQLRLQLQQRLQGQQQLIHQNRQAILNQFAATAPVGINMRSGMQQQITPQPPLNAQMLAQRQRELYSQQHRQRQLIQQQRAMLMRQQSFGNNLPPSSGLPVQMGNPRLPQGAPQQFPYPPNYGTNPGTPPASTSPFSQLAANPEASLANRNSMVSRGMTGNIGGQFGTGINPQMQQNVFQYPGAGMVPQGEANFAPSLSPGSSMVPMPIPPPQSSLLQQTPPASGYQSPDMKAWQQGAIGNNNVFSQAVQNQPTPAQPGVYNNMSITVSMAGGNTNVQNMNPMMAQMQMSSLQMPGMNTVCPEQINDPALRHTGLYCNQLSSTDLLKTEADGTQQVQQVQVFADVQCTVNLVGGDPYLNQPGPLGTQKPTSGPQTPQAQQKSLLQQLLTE

Regarding `CC(=O)c1cccc(NC(=O)c2cc(Cl)sc2Cl)c1`, the figures for the inhibition in experiment [1] and in experiment [2] were -60.7% and -30.6%, respectively.

Consider `CC(=O)/C(=C/c1ccccc1)C(=O)Nc1ccccc1C`, for which the inhibition is 5.97% in experiment [1] and 23.8% in experiment [2].

As to `Nn1c(SCC(=O)Nc2ccccc2)nnc(Cc2ccccc2)c1=O`, the inhibition in experiment [1] was 0.49%; in experiment [2], 5.01%.

Regarding `O=C(Nc1ccc2c(c1)OCCO2)C(c1cc2ccccc2o1)N1CCN(C/C=C/c2ccccc2)CC1` (centres undefined), the inhibition was -6.79% in experiment [1] and -12.4% in experiment [2].

On to `CSCCC(NC(=O)c1ccco1)C(=O)OCC(=O)N(Cc1ccccc1)C(C)(C)C` (centres undefined), for which the inhibition was -15.8% in experiment [1] and -3.79% in experiment [2].

For the molecule `CCSc1nnc(NC(=O)C(C)(C(F)(F)F)C(F)(F)F)s1`, the inhibition was -15.3% in experiment [1] and 4.32% in experiment [2].

In the case of `Fc1cc2[nH]cnc2cc1Cl`, the inhibition is -2.02% in experiment [1] and -5.47% in experiment [2].

On to `O=C(Nc1nc(-c2ccccn2)cs1)c1cccc(-n2cnnn2)c1`, for which the inhibition was 17.6% in experiment [1] and 7.13% in experiment [2].

As to `CSc1ccc(CN2CCN(C(=O)CC(C)C)CC2)cc1`, the figures for the inhibition in experiment [1] and in experiment [2] were -3.21% and -2.54%, respectively.

As for `COc1ccc([C@H]2CC(=O)C=C(c3ccnc4ccc(Cl)cc34)C2)cc1`, the values for the inhibition in experiment [1] and in experiment [2] were 2.04% and 29.2% (active), respectively.

As for `CSc1nc2[nH]ncc2c(=O)[nH]1`, the inhibition was -1.61% in experiment [1] and 1.46% in experiment [2].

Consider `c1ccc(-c2nc(NCCCn3ccnc3)c3ccccc3n2)cc1`, for which the inhibition in experiment [1] is -10.8%; in experiment [2] it was -2.43%.

Consider `COc1ccc(-c2csc(N3CCN(c4cc(C)nc5ccccc45)CC3)n2)cc1OC`, for which the inhibition in experiment [1] was -18%; in experiment [2] it was 20.4%.

As to `CN(C)/C=C/C(=O)c1ccn(S(=O)(=O)c2ccccc2)c1`, the results for the inhibition in experiment [1] and in experiment [2] were -2.09% and -2.37%, respectively.

On to `O=C(CNC(=O)c1ccco1)Nc1ccncc1`, for which the figures for the inhibition in experiment [1] and in experiment [2] were -25.7% and -3.08%, respectively.

As to `CC(=O)N/C(=N/c1nc(C)cc(C)n1)Nc1cccc(C)c1C`, the inhibition was -0.27% in experiment [1] and -6.32% in experiment [2].

With `Cc1cc2nc(C3CCCCC3)c(Cc3cccc(F)c3)n2c(C)c1Br`, the figures for the inhibition in experiment [1] and in experiment [2] were 4.23% and 11.8%, respectively.

`Cc1cc(NC(=O)CN2CCN(S(=O)(=O)c3ccc4ccccc4c3)CC2)no1`: the inhibition in experiment [1] was -3.08%; in experiment [2], -1.04%.

Turning to `CC1=C(C(=O)OC2CCCCC2)C(c2ccc(C)o2)C2=C(CC(C)(C)CC2=O)N1` (centres undefined), the results for the inhibition in experiment [1] and in experiment [2] were -5.08% and 4.47%, respectively.

With `O=C(Nc1ccn(Cc2c(F)c(F)c(F)c(F)c2F)n1)c1ccc(COc2ccccc2Cl)cc1`, the inhibition in experiment [1] was 3.66%; in experiment [2] it was 8.16%.

In the case of `NC(=O)c1nsc(C(=O)N(c2ccccc2F)C(C(=O)NCc2ccc(F)cc2)c2ccc(O)cc2)c1N` (centres undefined), the values for the inhibition in experiment [1] and in experiment [2] were -23.1% and -2.03%, respectively.

Regarding `N#Cc1c(-c2ccccc2)c(C#N)c2nc3ccccc3n2c1N`, the inhibition in experiment [1] was 15.8%; in experiment [2] it was 17.8%.

In the case of `CCOc1ccc(NC(=O)NCCCSC2CCCCC2)cc1`, the inhibition in experiment [1] was -7.9%; in experiment [2], -11.4%.

Regarding `COc1ccc(NC(=O)c2cc3c(s2)CCC(C)C3)cc1S(=O)(=O)N1CCOCC1` (centres undefined), the inhibition in experiment [1] was 9.02%; in experiment [2] it was 25.1%.

For the molecule `CCOc1ccc(CSC(=N)N)cc1Cl`, the inhibition in experiment [1] is -21.1%; in experiment [2], 9.52%.

`COCCOc1ccc(C(F)(F)F)cc1NC(=O)c1ccc(C(F)(F)F)cc1`: the values for the inhibition in experiment [1] and in experiment [2] were 6.49% and 3.69%, respectively.

For `O=C1NCCc2c1[nH]c1ccc([N+](=O)[O-])cc21`, the inhibition was 23.1% in experiment [1] and 18.1% in experiment [2].

Take `CCN(CC)c1ccc(C=Nc2cc(C)ccc2C)c(O)c1`: the results for the inhibition in experiment [1] and in experiment [2] were 3.4% and -6.63%, respectively.

With `O=C1c2cccc(OCc3ccc(F)cc3)c2CCN1Cc1ccccc1`, the inhibition is 20.6% in experiment [1] and 13.6% in experiment [2].

For `c1ccc(-c2csc3ncnc(NCCN4CCOCC4)c23)cc1`, the figures for the inhibition in experiment [1] and in experiment [2] were 27.7% and 22.6%, respectively.

With `c1ccc(-c2cc(N3CCCCC3)nc(-c3ccccc3)n2)cc1`, the inhibition in experiment [1] was -21.1%; in experiment [2], -2.43%.

Turning to `CCOc1ccc(NC(=O)c2ccc(CN3CCc4ccccc4C3)cc2)cc1`, the inhibition in experiment [1] was -25.7%; in experiment [2], 36.5% (active).

On to `Cc1noc(C)c1COC(=O)CCN1c2ccccc2Sc2ccccc21`, for which the inhibition is 0.23% in experiment [1] and -13.4% in experiment [2].

As for `CC1CCN(C(=O)c2scc3c2OCCO3)CC1`, the figures for the inhibition in experiment [1] and in experiment [2] were 18.3% and 8.58%, respectively.

For the molecule `O=C(NCc1ccccc1)c1cc(S(=O)(=O)N2CCCCC2)ccc1N1CCOCC1`, the inhibition in experiment [1] is -1.88%; in experiment [2], 11.3%.

Turning to `Cc1csc(N=Cc2ccc([N+](=O)[O-])o2)n1`, the values for the inhibition in experiment [1] and in experiment [2] were 30.6% and 32.2% (active), respectively.

Take `FC(F)(F)c1cccc(Oc2ccc3c(C(F)(F)F)cc(C(F)(F)F)nc3n2)c1`: the values for the inhibition in experiment [1] and in experiment [2] were -2.81% and -6.43%, respectively.

For the origin of these results see PubChem BioAssay.
